The whole screen tested about 290,000 compounds, of which about 670 (0.23%) were called active. This is one part of a sample in which actives are shown more often than they occur. A number with no mark means an inactive call.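 Rule for the calls: active = inhibition above a per-plate limit of that plate's mean compound inhibition plus 3 SD (cut at about 60% in these data); inactive = the rest.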

The assay can be described thus: KLF5 expression inhibitors, primary screen, DLD-1 cells, luminescence (AID 1700).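 Note: 0% = DMSO wells and 100% = LY294002 at 200 µM; higher means less KLF5 promoter-driven luciferase light.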 The settings on record: DLD-1 KLF5 promoter-luciferase reporter, at 5 µM, hits give high values.
What is called inhibition is the relative decrease from the control value, in per cent. `O=C(CSc1ccc(-c2ccccn2)nn1)Nc1ccccc1`: the inhibition is -2%. Under `COc1ccc(NC(=O)C(C)N2c3cccc4cccc(c34)S2(=O)=O)c(OC)c1` (configuration not stated) stands -5.03%; under `O=C(CSc1nc(C2CC2)nc2ccccc12)Nc1cccc(O)c1`, -13.5%. On to `Cn1cc(C(=O)c2ccc(Cl)cc2Cl)cc1C(=O)NN`, for which the inhibition was -35.5%. Under `O=C(c1ccc(F)cc1)N1CCCC(C(=O)N2CCCCC2)C1` (configuration not stated) stands -2.28%; under `O=C(Nc1cccc(Cl)c1)c1cc(S(=O)(=O)N2CCCCC2)c[nH]1`, -39.1%. For `COc1ccccc1/C=N/N1CCN(Cc2ccccc2Cl)CC1`, the inhibition was -27%.

In the case of `NC(=O)c1ccc(Nc2ccc3nonc3c2[N+](=O)[O-])cc1`, the inhibition is -33%. Under `CCOC(=O)CSC1=C(C#N)C(c2ccco2)C(C(=O)OCc2ccccc2)=C(C)N1` (configuration not stated) stands -11.8%; under `CN(NC(=O)c1ccccc1)c1nc2ccccc2nc1C(F)(F)F`, -18.5%; under `COc1ccc(/C=N/NC(=O)c2ccccc2)cc1OS(=O)(=O)c1ccccc1`, -22.4%.

Take `COc1ccc(Cc2nnc(SCC(=O)Nc3ccc(C)c(C)c3)o2)cc1OC`: the inhibition was -24.5%. Turning to `CCc1ccc(/C=N/NC(=O)c2nnn(-c3nonc3N)c2CN2CCc3ccccc32)cc1`, the inhibition was 9.12%. Under `Cc1ccccc1N1CCN(S(=O)(=O)c2ccc3ccccc3c2)CC1` stands -6.9%; under `COc1ccccc1N1CCN(C(=O)c2cc(=O)c3cc(C)ccc3o2)CC1`, 15.1%; under `CC(=O)c1ccc(Oc2cc(C)nc(-n3nc(C)cc3C)n2)cc1`, 61.9% (active). Under `CCOC(=O)c1cnc(-n2nc(C)cc2C)nc1Nc1cccc(C(C)=O)c1` stands -11.5%; under `CC(C)C(C)NC(=O)COc1nc2ccccc2nc1N(C)C1CCCCC1` (configuration not stated), -6.02%; under `COc1cc(/C=N/Nc2nn3cnnc3c3ccccc23)cc(OC)c1OC`, -22.6%. Under `CCOc1cc(C(=O)N2CCc3cc(OC)c(OC)cc3C2)ccc1OC(F)F` stands 73.9% (active). As for `COc1cc2c(cc1OC)CN(C(=O)c1ccc(S(=O)(=O)N3CCCCCC3)cc1)CC2`, the inhibition is -28.3%.

As for `Cc1ccc(S(=O)(=O)N(C)CC(=O)NCCc2c[nH]c3ccccc23)cc1`, the inhibition is -25.4%.

Take `COc1ccccc1/C=N\Nc1cc(C)nc(-n2nc(C)cc2C)n1`: the inhibition was -41.2%. In the case of `CCOC(=O)c1sc(NC(=O)c2sc(C)nc2C)nc1C`, the inhibition is 79% (active).

Turning to `Cc1ccc(-c2cn3cc(C)ccc3n2)cc1`, the inhibition was 81% (active).

Consider `CCOc1ccc(C2C3=C(CCCC3=O)N(CC(=O)O)C3=C2C(=O)CCC3)cc1`, for which the inhibition was 0.17%. Under `COc1ccc(NC(=O)/C(Cl)=C(/Cl)S(=O)Cc2ccc(C)cc2)cn1` (configuration not stated) stands 89% (active); under `CCOc1ccccc1NC(=O)Cc1cccs1`, 4.44%.

`COc1cccc(/C=N/Nc2cc(C)nc(-c3ccccc3O)n2)c1O`: the inhibition is -137%. The result for `CCN(CC)S(=O)(=O)c1ccc(N2CC(C(=O)NCc3cccnc3)CC2=O)cc1` (configuration not stated) reads -14.9%; that for `Cc1ccc(-c2cn3cc([N+](=O)[O-])ccc3n2)cc1`, -2.85%; that for `Nc1ccc2nn(-c3ccc(Cl)cc3)nc2c1`, 97.7% (active). For the molecule `Cc1ccc(C(=O)N2CC(=O)Nc3ccc(F)cc3C2c2ccc(F)cc2)cc1` (configuration not stated), the inhibition is -4.39%.

Regarding `CCC(=O)N(CCc1ccccc1)Cc1cc2cc(C)ccc2[nH]c1=O`, the inhibition was -35.9%. Under `COC(=O)CNC(=O)c1ccccc1F` stands -16.9%; under `O=c1[nH]cccc1-c1nc2ccccc2n1Cc1ccc(Cl)cc1`, -29.9%.

For `O=C(N[C@@H](Cc1ccccc1)C(=O)OCc1ccccc1)c1nc[nH]c1C(=O)N[C@@H](Cc1ccccc1)C(=O)OCc1ccccc1`, the inhibition is -14.8%. For the molecule `Cc1cc(N)n2nc(-c3ccc(C(C)(C)C)cc3)cc2n1`, the inhibition was -77.7%. In the case of `CS(=O)(=O)c1ccc2nnn(OCC(=O)Nc3cccc(C#N)c3)c2c1`, the inhibition is -3.59%. `COc1cccc(/C=N/Nc2ccc(Cl)nn2)c1`: the inhibition is -91.5%. Under `CN(c1ccccc1)S(=O)(=O)c1ccc2[nH]c(=O)[nH]c2c1` stands -38.8%.

On to `Cn1c(=O)c2c(nc(NCCNC(=O)c3ccco3)n2Cc2ccccc2F)n(C)c1=O`, for which the inhibition is -15%. Consider `COc1ccc(S(=O)(=O)N(CC(=O)N/N=C/c2ccc(C(=O)O)cc2)Cc2ccccc2)cc1OC`, for which the inhibition is 5.79%. For `O=C(Nc1nonc1-c1ccc(Cl)cc1)c1ccco1`, the inhibition is -1.44%. For `Cc1ccc(C2CC(=O)NC(SCC(=O)OCc3ccccc3)=C2C#N)o1` (configuration not stated), the inhibition is 6.45%.

Take `NC(=O)CN1CCCC1c1ccc2c(c1)OCCO2` (configuration not stated): the inhibition was -21.8%. The result for `Cc1ccc(NC(=S)Nc2ncccc2C)c(C)c1` reads 79.6% (active); that for `COC(=O)c1ccc(COc2ccc(/C=C/C(=O)c3ccc(OC)c(CSCC(=O)O)c3)cc2OC)cc1`, 26.8%. The result for `CCN1CCCC1CNC(=O)c1cc2cc(OC)c(OC)cc2[nH]1` (configuration not stated) reads -5.17%; that for `CCCCNC(=O)c1cn(CC)c2cc(N3CCN(C(=O)c4ccco4)CC3)c(F)cc2c1=O`, -2.76%; that for `CCOc1ccc(Cn2nnc(C(=O)NCc3ccccc3)c2N)cc1`, -14.8%.

Take `Cc1ccc2[nH]c(=O)c(CN(CC3COCCO3)C(=O)Nc3ccccc3C)cc2c1` (configuration not stated): the inhibition is 18.1%.

Regarding `CSc1nc(N(C)NC(=O)c2cccc(C)c2)c2ccccc2n1`, the inhibition is 83.5% (active). On to `CC/C(=N\NC(=O)c1c(C)nc2ccccn12)c1ccc(Cl)cc1`, for which the inhibition is -19.6%. Turning to `Cc1ccc(O)c(CNc2nc3ccccc3[nH]2)c1`, the inhibition is -87.9%. In the case of `Nc1ccc(-c2nnc(-c3ccccc3)o2)cc1`, the inhibition was -131%. Under `N#CCC(=O)NC1CCC(CC2CCC(NC(=O)CC#N)CC2)CC1` (configuration not stated) stands -13.8%; under `Cc1csc(NC(=O)CSc2nnc(-c3cccnc3)o2)n1`, -90.3%; under `CN(c1ccc2nc3ccccc3c(=O)n2n1)C1CCCCC1`, 90.6% (active). Take `Cc1ccc(CN(CC(=O)NCC2CCCO2)S(=O)(=O)c2ccc(C)cc2)cc1` (configuration not stated): the inhibition was -11%. Under `C[C@@H]1C[C@@H]2O[C@H]2/C=C\C=C\C(=O)Cc2c(Cl)c(O)cc(O)c2C(=O)O1` stands 64.1% (active). Under `COc1ccc(C(=O)Nc2ccc(NC(=O)C(C)C)nc2)cc1` stands -35%; under `O=C1CSc2ccc(S(=O)(=O)NCc3ccccc3)cc2N1`, 11.2%; under `CCC(=O)NC(Nc1nc2ccc(C)cc2s1)(C(=O)OC)C(F)(F)F` (configuration not stated), 21.2%. Consider `CCOC(=O)C1CCN(C(=O)Cn2nc(C)c3c(C)n(-c4ccccc4)nc3c2=O)CC1`, for which the inhibition is -39.7%. The result for `Cc1ccc(-c2csc(NC3OC(=O)c4ccccc43)n2)cc1` (configuration not stated) reads 9.97%; that for `Cc1ccc(/C=N/NC(=O)COc2ccccc2-c2ccccc2)cc1`, 77.9% (active); that for `CCC(C(=O)NCc1cccnc1)n1nc(C)c2sc3ccccc3c2c1=O` (configuration not stated), -24.5%. As for `Cc1cccc(NC(=O)CSCC(=O)Nc2nnc(C3CC3)s2)c1`, the inhibition was -22.8%. Under `O=C(COc1ccc(Cl)cc1)NCCS(=O)(=O)N1CCN(c2ccc(F)cc2)CC1` stands -3.45%; under `O=c1cc(-c2ccccc2)[nH]c2cc(F)ccc12`, 73.5% (active).

As to `CN(NC(=O)c1ccccc1F)c1nc(C(F)(F)F)nc2ccccc12`, the inhibition was 68.7% (active).

With `COc1cc(NC(=O)C2=C(C)OCCS2)c(Cl)cc1C(=O)NCCN1CCN(C)CC1`, the inhibition is -25.5%.

Take `CN(c1cccc(NC(=O)c2ccc(CN3CCc4ccccc4C3)cc2)c1)S(C)(=O)=O`: the inhibition was -29.8%. Under `Cc1ccc(CNS(=O)(=O)c2ccc3c(c2)N(C)CCO3)cc1` stands -12.4%; under `O=C(CCNC(=O)C1CCN(S(=O)(=O)c2ccccc2)CC1)NC1CC1`, -34.7%; under `c1ccc(-n2nc3ccccc3n2)cc1`, -2.18%. Turning to `C/C(=N\Nc1nncc2ccccc12)c1ccc(Cl)c([N+](=O)[O-])c1`, the inhibition was -127%.

Consider `Nc1nc(SCC(=O)Nc2cc(C(F)(F)F)ccc2Cl)[nH]c(=O)c1NC(=O)c1ccco1`, for which the inhibition is -9.6%.

As for `COc1cc(/C=N/NC(=O)c2ccc(N3CCCC3=O)cc2)ccc1O`, the inhibition is -6.57%.

Take `Cc1ccc(CSc2nsc(C)c2C#N)cc1`: the inhibition was -19.4%. Under `CCOc1ccc(S(=O)(=O)Nc2ccc(OC)nc2)cc1` stands -32.8%; under `COc1ccc(NC(=O)CCNC(=O)Cn2cnc3sc4c(c3c2=O)CCCC4)cc1OC`, -21.6%; under `Cn1nccc1C(=O)NC1CCCc2c1cnn2-c1ccccc1F` (configuration not stated), -17%. The result for `COc1cccc(N(CC(=O)NC2CCCCCC2)S(=O)(=O)c2ccccc2)c1` reads -3.24%.

`Cc1ccc(-c2cc(=O)c3ccc(F)cc3[nH]2)cc1`: the inhibition is 9.96%. Turning to `COc1cccc(/C=N/Nc2ncc(C(F)(F)F)cc2Cl)c1O`, the inhibition is 101% (active). The result for `Cc1c(NC(=O)CSCc2ccccc2)cccc1C(=O)O` reads -44.3%.

Take `COc1ccc2[nH]cc(CCN3C(=O)c4ccc(C(=O)O)cc4C3=O)c2c1`: the inhibition is -177%. Consider `O=C(c1cc(-c2ccc(Cl)cc2)on1)N1CCN(c2ccccc2)CC1`, for which the inhibition is -69.1%. As to `Cn1cc(CCC(=O)NC2CC2)c2ccccc21`, the inhibition was -37%. Regarding `CCc1ccccc1S(=O)(=O)Cc1ccc(C(=O)NCCc2ccccc2)o1`, the inhibition is -41.4%. `Cc1ccn2c(=O)c(C(=O)NCCC3=CCCCC3)c(O)nc2c1`: the inhibition is 2.41%. Regarding `CC(C)CNS(=O)(=O)c1ccc(C(=O)Nc2ccc3c(c2)OCO3)cc1`, the inhibition is -18.9%. With `COc1cccc(-c2cc(C(=O)N3CCN(c4ccccc4OC)CC3)no2)c1`, the inhibition is -15.2%.

For `COc1cc(N=Cc2c(O)[nH]c3ccccc23)cc(OC)c1OC`, the inhibition was 66.8% (active). Under `COCC(=O)N=Nc1c(O)[nH]c2ccccc12` stands 6.53%.

The values above are taken from PubChem BioAssay AID1700 (The Scripps Research Institute Molecular Screening Center, 2009).
